Source: PubChem BioAssay (National Center for Advancing Translational Sciences (NCATS))
TDP1 inh: blocks human tyrosyl-DNA phosphodiesterase 1; Q9NUW8; recombinant TDP1, AlphaScreen DNA substrate cleavage; Potency, µM (highest dose often 130 µM), for the others: at the top dose activity change, negative = inhibition, most hits filed as inhibitors; 350,000 compounds, 0.28% hits; note: potency is the fitted concentration of half-maximal effect; nearly all actives have a fitted effect of over 40% in size
Target sequence (Q9NUW8 whole entry, looked up): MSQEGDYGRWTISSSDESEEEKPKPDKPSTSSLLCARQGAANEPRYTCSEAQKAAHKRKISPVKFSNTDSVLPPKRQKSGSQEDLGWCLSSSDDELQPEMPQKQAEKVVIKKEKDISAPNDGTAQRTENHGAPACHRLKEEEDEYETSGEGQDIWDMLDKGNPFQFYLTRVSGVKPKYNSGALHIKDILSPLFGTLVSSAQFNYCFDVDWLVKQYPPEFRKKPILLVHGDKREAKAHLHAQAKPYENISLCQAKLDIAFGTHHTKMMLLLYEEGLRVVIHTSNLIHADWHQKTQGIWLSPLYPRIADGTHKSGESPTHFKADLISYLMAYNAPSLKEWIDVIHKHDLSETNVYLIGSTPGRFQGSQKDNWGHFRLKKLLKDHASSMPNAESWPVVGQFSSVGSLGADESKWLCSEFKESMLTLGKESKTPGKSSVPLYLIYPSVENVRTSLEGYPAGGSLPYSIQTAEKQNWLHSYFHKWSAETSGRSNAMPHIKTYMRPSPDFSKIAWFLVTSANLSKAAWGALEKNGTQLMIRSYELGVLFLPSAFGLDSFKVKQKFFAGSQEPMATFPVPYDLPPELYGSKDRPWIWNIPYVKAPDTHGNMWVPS
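Recombinant human Tdp1 (E. coli-expressed, 1 nM final) preincubated with compounds 15 min at room temperature, then 5'-biotin/3'-phosphotyrosine-FITC DNA substrate (15 nM final) added for 5 min. AlphaScreen beads (10 ug/ml final) added 10 min; cleavage lowers signal.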
IL1B secr inh: inhibitors of inflammasome signaling (IL-1 beta secretion); THP-1 LPS/ATP IL-1B secretion, AlphaLISA, 16 h; stronger effect = lower value; activity change, % at 57.5 µM; 360,000 compounds, 4.7% hits; AID 743279; in the data active = activity change below about -50%; inconclusive = mostly about -30% to -49%
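Secreted IL-1B measured by AlphaLISA bead assay after 16 h compound exposure of THP-1 cells; compounds (final up to 57.5 uM) added 1 h before LPS (250 ng/mL) and ATP (1.25 mM) stimulation; lower signal means less secretion.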
ELG1 repair inh: inhibitors of ELG1-dependent DNA repair in HEK293T cells; HEK293T ELG1-luciferase reporter, luminescence, 16 h; DNA damage induced by 5-fluorouridine; 330,000 compounds, 2.3% hits; Potency, µM (highest dose often 46.1 µM), for the others: at the highest dose activity change, negative = inhibition, usual class: inhibitors; note: potency is the fitted concentration of half-maximal effect; nearly all actives have a fitted effect of over 55% in size
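Overnight (16 hr) co-exposure of 2,000 cells/well to 5-fluorouridine and compound at 37 °C preceded detection. Luciferase was quantified via ONE-Glo luminescence; loss of signal denotes inhibition.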
Giardia kill: Giardia lamblia killing; 340,000 compounds, 0.15% hits; AID 540267; activity change, % at 7.66 µM, hits read low; Giardia lamblia trophozoite viability; in the data active = activity change below about -80%; inconclusive = between about -30% and that limit;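 note: parasites exposed to compound for two days anaerobically before the ATP read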
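ATP-content bioluminescence gauges trophozoite survival. Cells (100/well) receive compound and incubate anaerobically for 48 hrs at 37 deg C; detection reagent follows for 15-30 min at room temperature.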
DT40 TDP1 no CPT: qHTS for Inhibitors of human tyrosyl-DNA phosphodiesterase 1 (TDP1): qHTS in cells in absence of CPT | DT40 Tdp1-/- hTDP1 cells, no CPT, ATP luminescence, 48 h | Potency, µM (titrated, usually from 46.2 µM), for inactives: top-dose activity change, negative = growth inhibition, most hits filed as inhibitors | 420,000 compounds, 15% hits | AID 686978, 2013; note: potency is the fitted concentration of half-maximal effect; nearly all actives have a fitted effect of over 55% in size
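Camptothecin absent (DMSO only). Human TDP1-complemented DT40 knockout cells, 400 cells/well, 37 °C for minimum 48 hr; ATP measured via CellTiter-Glo, 30 min dark incubation, luminescence.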
DT40 TDP1 CPT: DT40-hTDP1 cell growth loss with CPT; AID 686979; Potency, µM (top dose mostly 46.2 µM), without a hit: at the highest dose activity change, negative = growth inhibition, hits mostly inhibitors; 420,000 compounds, 12% hits; chicken DT40 Tdp1-/-;hTDP1 cells + 20 nM CPT, ATP luminescence, 48 h; note: potency is the fitted concentration of half-maximal effect; nearly all actives have a fitted effect of over 55% in size
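Cell growth measured by CellTiter-Glo luminescence after a minimum 48 h, 37 C compound exposure with 20 nM CPT in Tdp1-knockout DT40 cells stably expressing hTDP1, seeded 400/well; qHTS titration format.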
Starred values were filed as active, the others as inactive; u = inconclusive; x = not tested or not shown; ! = a repeat was not active; [ ] = remark or other dose. Hits are enriched below; roughly 19% of the tested compounds scored in any of these assays. Unless noted, calls come from the whole dose curve; as a rule, active = well fitted curve in the direction sought with a large enough effect; inconclusive = small, poorly fitted or top-dose-only effect, or another doubt; inactive = no such curve, though single readings can be large; an effect the other way counts as inactive or inconclusive. % is set by controls: 0 for no effect and ±100 for the full control effect.

SMILES | TDP1 inh | IL1B secr inh | ELG1 repair inh | Giardia kill | DT40 TDP1 no CPT | DT40 TDP1 CPT
CO/N=C(\C(=O)N[C@@H]1C(=O)N2C(C(=O)O)=C(CSc3nc(C)c(CC(=O)O)s3)CS[C@H]12)c1csc(N)n1 | x | x | x | x | -14.4% | 4.8%
CC(=O)Nc1cccc(NC(=O)c2cc(-c3cccnc3)nc3ccc(Br)cc23)c1 | 0.0% | -19.2 | u | -8.3 | 17.8µM* | 17.8µM*
Cc1nc(Cl)sc1C(=O)Nc1cccc(C(F)(F)F)c1 | x | -5.0 | x | 6.3 | -22.8% | -1.6%
Nc1ncnc2c1ncn2C1OC(CO)C(O)C1O (centres undefined) | 4.8% | -15.2 | u | 0.0 | 0.92µM*! | 1.3µM*!
CCCc1nn2c(=O)cc(COC(=O)c3ccccc3NC(=O)c3ccc(OCC)cc3)nc2s1 | -6.2% | x | x | x | 1.0% | -9.0%
Clc1ccc(SCCCCN2CCNCC2)cc1 | 0.0% | 0.0 | u | -25.1 | 18.4µM* | 20.6µM*
CCN(C(=O)CN1CCCCC1C)c1c(N)n(Cc2ccccc2)c(=O)[nH]c1=O (centres undefined) | -0.3%[56.1 µM] | 1.2 | 23.2% | -10.6 | 0.3% | 7.4%
NC(=NC(=O)c1ccccc1)N1CCN(C(c2ccccc2)c2ccccc2)CC1 | x | -25.6 | u | 5.3 | u | 20.6µM*
O=C(CN(Cc1ccco1)Cc1ccco1)Nc1cc(S(=O)(=O)N2CCCCC2)ccc1Cl | 1.2%[56.1 µM] | -25.8 | 25.9µM* | u | 11.6µM* | 13µM*
CCOC(=O)N1CCN(C(=O)COc2cccc3c2CCN(Cc2ccc(F)cc2)C3=O)CC1 | -5.7% | -24.2 | 20.6µM* | -1.6 | u | u
O=C(c1ccc(C#CC2(O)CCCCC2)cc1)N1CCN(C(c2ccccc2)c2ccccc2)CC1 | 8.8% | -58.0* | 1.8% | 22.6 | u | u
Cc1cc(C(=O)N2CCN(c3ccccc3)CC2)c2c(C)nn(-c3cccc(F)c3)c2n1 | -2.1% | x | x | x | 16.4µM* | u
O=C(CNC(=O)c1cc(Cl)cc([N+](=O)[O-])c1)OCC(=O)N1CCCCC1 | 2.0%[56.1 µM] | -73.7* | 16.1% | u | 0.3% | -17.6%
CCN(C(=O)c1coc(=O)c(Br)c1)c1ccc2c(c1)OCO2 | 0.0% | -10.6 | 26.3% | 14.0 | 1.03µM* | 1.46µM*
COC(=O)[C@@]12C[C@@H](CC(=O)NCc3ccccc3)C(=O)N(Cc3ccco3)C1=CCC(C)(C)C2 | x | -16.2 | x | x | u | 18.4µM*
O=C(Nc1cccnc1Cl)c1cnn2c1NC(=C1CC1)C=C2C(F)F | x | x | x | x | 8.91µM* | u
CCCOC(=O)c1cccc(NC(=O)c2c(-c3ccccc3Cl)noc2C)c1 | 2.3% | x | x | x | 7.31µM* | 7.31µM*
COc1ccc(C(=O)CCS(=O)(=O)c2ccc(C)cc2)cc1OC | 3.4% | -81.9* | -5.4% | -12.1 | 3.26µM* | 3.66µM*
O=C(NCc1ccccc1)c1ccc(Cn2c(=O)c3cccn3c3cccnc32)cc1 | 5.1% | x | x | x | -22.6% | -6.4%
Fc1cccc(Cl)c1CNCc1cccnc1 | x | 38.7 | 3.8% | 0.4 | -0.1% | -9.0%
CCN(C(=O)c1cc(S(=O)(=O)N2CCCC2)cn1C)c1ccc(OC)cc1 | 1.3% | x | x | x | -26.1% | -19.0%
CC(C)Cn1c(N)c(C(=O)COC(=O)/C=C/c2cccs2)c(=O)n(C)c1=O | 0.0% | -4.1 | 9.2µM* | 11.1 | 16.4µM* | u
COc1cc(OC)c2cc(C(=O)N/N=C/c3cccc(OC)c3O)[nH]c2c1 | 7.0% | 114.0 | u | 2.9 | 6.51µM* | 14.6µM*
O=C(NCc1ccccc1)NCC12CC3CC(CC(C3)C1)C2 | 0.0% | -7.1 | 0.5% | 11.3 | u | u
COc1ccccc1-c1cc2nc(NCCc3ccncc3)ccn2n1 | x | -23.1 | x | x | u | u
SMILES | TDP1 inh | IL1B secr inh | ELG1 repair inh | Giardia kill | DT40 TDP1 no CPT | DT40 TDP1 CPT
CCCCCC(=O)Nc1cc(S(=O)(=O)N2CCOCC2)ccc1N1CCN(C)CC1 | 4.8% | -16.3 | 0.8% | -22.9 | 0.3% | -11.4%
COc1ccccc1-c1c(C)nn2c(N3CCCCCC3)cc(C)nc12 | 0.0% | -77.2* | 23.1µM* | -11.0 | 18.4µM* | 16.4µM*
C/C(=N\Nc1cc(N2CCCCC2)nc(C)n1)c1ccc(Br)cc1 | 7.4% | -50.6* | 16.4µM* | u | 5.8µM* | 13µM*
C#CCOCCOCCOCCNc1nc(N2CCN(C(=O)CCCCCCCCCCNC(=O)[C@H](CO)n3cc(CCCSC)nn3)CC2)nc(N2CCN(C(=O)CCCCCCCCCCNC(=O)[C@H](CCCN=C(N)N)n3cc(C[C@@H](C)CC)nn3)CC2)n1 | 11.2% | -102.7* | -21.1% | 9.8 | 23.1µM* | u
O=C(NC(c1ccc(Cl)cc1)c1cnccn1)C1CCN(Cc2ccccc2)CC1 (centres undefined) | x | -2.1 | x | x | u | u
CCc1ccc(OCC(=O)NC(=S)Nc2ccc(S(=O)(=O)NC3CCCCC3)cc2)cc1 | 2.3% | -12.2 | -15.8% | 8.3 | u | u
CCC(Oc1ccccc1)C(=O)N1CCN(Cc2cc(=O)n3nc(-c4cccc(C)c4)sc3n2)CC1 (centres undefined) | 10.8% | x | x | x | 23.1µM* | u
COc1cc(OC)cc(C2=Nn3c(nnc3-c3cccc(OC)c3)SC2)c1 | 2.1% | x | x | x | x | x
COc1ccc(-c2csc(NC(=O)c3ccc(S(=O)(=O)N4CCc5ccccc5C4)cc3)n2)c(OC)c1 | 2.6% | 19.8 | u | 1.8 | 13µM* | u
COc1ccc(-c2cn3c(n2)sc2cc(C(=O)Nc4ccc(F)cc4Cl)ccc23)cc1 | -7.8% | x | x | x | u | u
O=C(CSc1ccc2c(c1)OCCO2)NC(=O)NC1CCCC1 | 2.2% | 21.7 | 0.731µM* | 1.2 | -26.7% | -15.1%
O=C(Nc1ccccc1F)c1cnn2c1NC(=C1CC1)C=C2C(F)F | x | x | x | x | -11.8% | -3.4%
Cc1ccc(N=C2C(=O)Nc3ccccc32)cc1 | x | 17.4 | 21.0% | 7.5 | 4.3% | -4.8%
COc1ccc(CN(C(C)=O)c2ccccc2C(=O)O)cc1 | -2.8% | 0.0 | 7.1% | -4.1 | 26.4% | -0.1%
COc1ccc(COc2cccnc2N)cc1 | 7.6% | -0.9 | u | -12.8 | -29.7% | -29.4%
Cc1ccc(C)c(Cn2cc(S(=O)(=O)c3ccc(Cl)cc3)c(=O)c3cc(F)ccc32)c1 | -1.3% | x | x | x | 25.9µM* | u
C/C(=N\NC(=O)CO/N=C(\C)c1cccs1)c1ccc(N)cc1 | 1.3% | 19.2 | 4.1% | -4.7 | -3.3% | -4.1%
COc1ccc(S(=O)(=O)n2nc(C)c(S(=O)(=O)N3CCCCC3)c2C)cc1 | 0.6% | x | x | x | 22.2% | -0.2%
